We go through three compounds from PubChem BioAssay (Tox21).

Results filed as inconclusive are left out. Values without a mark were called inactive. Activity calls are given as the source filed them. Calls follow the shape of the dose curve; as a rule, active = well fitted cell-killing curve with a large enough effect in the repeat runs; inconclusive = weak or mixed curves, or effect the other way; inactive = flat fitted curve, though single readings scatter.
% is scaled to controls: 0 for no effect and ±100 for the full control effect; potency is read from the fitted curve at half-maximal effect.

A short description of the assay: cAMP Responsive Elements (CRE) small molecule antagonists, cell-based qHTS assay: qHTS cell viability counter screen (AID 2060913). Also: nearly all actives have a fitted effect of over 40% in size. As to conditions: CRE-bla HEK293T viability, CellTiter-Glo luminescence, 5 h; series mostly up to 92.4 µM; viability change, negative = cytotoxic: at the top concentration. An outline of the steps: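 HEK293T CRE-bla, 2,000 cells/well, 18 h preincubation; cpd in DMSO + NKH477 0.25 uM final, 3 h 37 C/5% CO2; LiveBLAzer 2 h RT, then CellTiter-Glo 30 min RT, luminescence.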
(In general: qHTS replaces the single test concentration by a dilution series.)
`CCOc1ccc(NC(=O)CC(C)O)cc1` (stereo not drawn): the Potency entry is “inactive”. Consider `CC1(C)SC(C)(C)SC(C)(C)S1`, for which the “viability change, negative = cytotoxic” value is 3.38%. In the case of `CC(C)c1cccc(C(C)C)c1N1C(=O)c2ccc(O)cc2C1=O`, the Potency was 61.1 µM (active).
